Compounds without any hit were thinned out: in the full panel of roughly 83,000, 20% have a hit.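 Activity criterion: percent growth below 10, measured after cells in 96-well plates were exposed to a single compound concentration for 48 hours.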 The source made the active and inactive calls.
Columns and labels:
Experiment in all cases: NCI-60 one-dose screen, 48 h (100 = growth as untreated, 0 = no growth, -100 = all killed)
Conditions in all cases: 10 µM unless noted
SK-MEL-2 melanoma = tested on: SK-MEL-2 melanoma
EKVX NSCLC = tested on: EKVX NSCLC
SN12C renal = tested on: SN12C renal
UO-31 renal = tested on: UO-31 renal
TK-10 renal = tested on: TK-10 renal
CAKI-1 renal = tested on: CAKI-1 renal
A498 renal = tested on: A498 renal
CCRF-CEM leukemia = tested on: CCRF-CEM leukemia
MOLT-4 leukemia = tested on: MOLT-4 leukemia
ACHN renal = tested on: ACHN renal

Measured: growth

CC(=O)O[C@H]1CC[C@]2(C)[C@H]3C(=O)C=C4[C@@H]5C[C@](C)(C(=O)N6CCCNCC6)CC[C@]5(C)CC[C@@]4(C)[C@]3(C)CC[C@H]2C1(C)C
active: SN12C renal -82.1% | UO-31 renal -85.5% | TK-10 renal -14.3% | CAKI-1 renal -99.3% | CCRF-CEM leukemia -31.5% | MOLT-4 leukemia -23.6%
inactive: SK-MEL-2 melanoma 96.2% | EKVX NSCLC 54.8% | A498 renal 74.1%

COc1ccc2c(c1)c(-c1nc(-c3cn(C)c4ncccc34)cs1)cn2CCN
inactive: SK-MEL-2 melanoma 101% | EKVX NSCLC 56.5% | SN12C renal 76.3% | UO-31 renal 66.6% | TK-10 renal 92.4% | ACHN renal 69.4% | CCRF-CEM leukemia 69% | MOLT-4 leukemia 29.7%

C=C1C(=O)O[C@H]2[C@H]1CC/C(COC(=O)NCc1c[nH]c3ccccc13)=C\CC[C@@]1(C)O[C@@H]21
inactive: SK-MEL-2 melanoma 70.5% | EKVX NSCLC 84.2% | SN12C renal 44.4% | TK-10 renal 34.3% | A498 renal 102%
active: UO-31 renal -62.7% | ACHN renal -36.2% | CCRF-CEM leukemia 7.29% | MOLT-4 leukemia 1.16%

C=C1C(=O)O[C@H]2[C@H]1CC/C(COC(=O)N[C@H](Cc1c[nH]c3ccccc13)C(=O)OC)=C\CC[C@@]1(C)O[C@@H]21
active: UO-31 renal -4.81% | ACHN renal -17.7% | CCRF-CEM leukemia 2.23% | MOLT-4 leukemia 4.53%
inactive: SK-MEL-2 melanoma 70.4% | EKVX NSCLC 63.6% | SN12C renal 41.7% | TK-10 renal 25.8% | A498 renal 83%

CC(CNc1nc(Nc2ccc(Cl)c(Cl)c2)nc(C(Cl)(Cl)Cl)n1)N(C)C (stereo not given)
active: SK-MEL-2 melanoma -92.1% | UO-31 renal -3.58% | TK-10 renal -61.7% | CAKI-1 renal -19.1% | CCRF-CEM leukemia -3.41% | MOLT-4 leukemia -49.4%
inactive: EKVX NSCLC 18.5% | SN12C renal 16.2% | A498 renal 22.8%

COc1ccc(C2C(C#N)=C(N)Oc3c2sc2c(F)cccc32)cc1 (stereo not given)
active: MOLT-4 leukemia 8.8%
inactive: SK-MEL-2 melanoma 19.8% | EKVX NSCLC 50.3% | SN12C renal 39.7% | UO-31 renal 37.6% | TK-10 renal 56.6% | ACHN renal 42.9% | A498 renal 41.4% | CCRF-CEM leukemia 14.9%

O=C1c2ccccc2NC(c2cn(-c3ccccc3)nc2-c2cccs2)N1Cc1ccccc1 (stereo not given)
inactive: SK-MEL-2 melanoma 74% | EKVX NSCLC 72.1% | SN12C renal 90.8% | UO-31 renal 57.5% | TK-10 renal 91.1% | ACHN renal 86.2% | A498 renal 84% | CCRF-CEM leukemia 95.6% | MOLT-4 leukemia 55.1%

CCCCC[C@H]1C/C=C2/C(=O)C(Cl)=C[C@@H]2C/C=C\CCCC(=O)O[C@@H](CCCCC)C/C=C2/C(=O)C(Cl)=C[C@@H]2C/C=C\CCCC(=O)O1
active: SK-MEL-2 melanoma -46% | EKVX NSCLC 5.48% | SN12C renal -42.2% | UO-31 renal -89.9% | TK-10 renal -20.2% | ACHN renal -93% | A498 renal -77.4% | CCRF-CEM leukemia 0.433% | MOLT-4 leukemia 3.32%

Cc1cc(N(CCNc2ccnc3cc(Cl)ccc23)Cc2ccco2)nc(Cl)n1
inactive: EKVX NSCLC 32.2% | A498 renal 20.8%
active: SK-MEL-2 melanoma -7.16% | SN12C renal -79.2% | UO-31 renal -97% | TK-10 renal -74.4% | ACHN renal -98.8% | CCRF-CEM leukemia 0.284% | MOLT-4 leukemia -26.2%

Cn1cc(-c2csc(-c3cn(CCCN4CCCCC4)c4ccc(Br)cc34)n2)c2cccnc21
active: SN12C renal -31.3% | UO-31 renal -93.9% | ACHN renal -61.1% | CCRF-CEM leukemia -23.8% | MOLT-4 leukemia -46.3%
inactive: SK-MEL-2 melanoma 37% | EKVX NSCLC 49.6% | TK-10 renal 26.7% | A498 renal 79.1%

CC/C=C\C[C@H]1CC=C2C(=O)C=C[C@@H]2CC=CCCCC(=O)O[C@@H](CCCCC)CC=C2C(=O)C=C[C@@H]2CC=CCCCC(=O)O[C@@H](CCCCC)CC=C2C(=O)C=C[C@@H]2CC=CCCCC(=O)O[C@@H](CCCCC)CC=C2C(=O)C=C[C@@H]2CC=CCCCC(=O)O1
inactive: EKVX NSCLC 63.7% [7.9 µM] | TK-10 renal 57.5% [7.9 µM] | ACHN renal 19.6% [7.9 µM] | A498 renal 73.1% [7.9 µM]
active: SK-MEL-2 melanoma -5.92% [7.9 µM] | SN12C renal -10.5% [7.9 µM] | UO-31 renal 9.76% [7.9 µM] | CCRF-CEM leukemia 9.35% [7.9 µM] | MOLT-4 leukemia 4.01% [7.9 µM]

Cc1cc(N2CCCC2)nc(N(CCNc2ccnc3cc(Cl)ccc23)Cc2ccco2)n1
active: MOLT-4 leukemia -9.45%
inactive: SK-MEL-2 melanoma 77.1% | EKVX NSCLC 36.1% | SN12C renal 28.8% | UO-31 renal 10.8% | TK-10 renal 63.8% | ACHN renal 39.6% | A498 renal 26.9% | CCRF-CEM leukemia 11%

Cn1cc(-c2csc(-c3cn(CCCN4CCCCC4)c4ccccc34)n2)c2cccnc21
inactive: SK-MEL-2 melanoma 101% | EKVX NSCLC 70.8% | A498 renal 82.6%
active: SN12C renal -70.9% | UO-31 renal -90.2% | TK-10 renal -84.3% | ACHN renal -97.4% | CCRF-CEM leukemia -27.9% | MOLT-4 leukemia -50.5%

Cc1cc(N(CCCNc2ccnc3cc(Cl)ccc23)Cc2ccco2)nc(N2CCN(C)CC2)n1
inactive: SK-MEL-2 melanoma 70.7% | EKVX NSCLC 66.1% | SN12C renal 50.5% | UO-31 renal 47.5% | TK-10 renal 117% | ACHN renal 18.6% | A498 renal 72.2% | CCRF-CEM leukemia 43.4% | MOLT-4 leukemia 37.6%

Fc1ccc(Nc2nc(Nc3ccc(-c4nc5ccccc5[nH]4)cc3)nc(N3CCCC3)n2)cc1
inactive: SK-MEL-2 melanoma 95.2% | EKVX NSCLC 71.9% | SN12C renal 81.2% | UO-31 renal 68.1% | ACHN renal 73.1% | CAKI-1 renal 88% | A498 renal 75.3% | MOLT-4 leukemia 48.2%
active: CCRF-CEM leukemia 5.35%

NCCn1cc(-c2nc(-c3c[nH]c4ncccc34)cs2)c2cc(Br)ccc21
inactive: SK-MEL-2 melanoma 101% | EKVX NSCLC 64% | SN12C renal 78% | UO-31 renal 62.2% | TK-10 renal 149% | A498 renal 93.6% | CCRF-CEM leukemia 60% | MOLT-4 leukemia 41.8%

C/C(=N\NC(=O)C(C)SC(C)C(=O)N/N=C(\C)c1cccnc1)c1cccnc1 (stereo not given)
inactive: SK-MEL-2 melanoma 93.8% | EKVX NSCLC 100% | SN12C renal 106% | UO-31 renal 81% | ACHN renal 106% | CAKI-1 renal 97.7% | A498 renal 88.2% | CCRF-CEM leukemia 99.4% | MOLT-4 leukemia 86.7%

c1ccc2[nH]c(-c3ccc(Nc4nc(N5CCCCC5)nc(N5CCOCC5)n4)cc3)nc2c1
active: SK-MEL-2 melanoma -20.6% | UO-31 renal -37.8% | CAKI-1 renal -46.9% | A498 renal -28.6% | CCRF-CEM leukemia 8.74%
inactive: EKVX NSCLC 27.7% | SN12C renal 52.4% | TK-10 renal 58.8% | MOLT-4 leukemia 13.7%

Cc1ccc(S(=O)(=O)Nc2ccc(-c3cc(-c4cccc(F)c4)c(C#N)c(N)n3)cc2)cc1
active: UO-31 renal -88.2% | TK-10 renal -70.8% | CCRF-CEM leukemia 7.69% | MOLT-4 leukemia 9.77%
inactive: SK-MEL-2 melanoma 17.1% | EKVX NSCLC 51.6% | SN12C renal 11.5% | CAKI-1 renal 10.9% | A498 renal 68.1%

CC(=O)Nc1cc(F)cc(C(F)(F)F)c1Cl
inactive: SK-MEL-2 melanoma 105% | EKVX NSCLC 98% | SN12C renal 105% | UO-31 renal 92.8% | ACHN renal 99.3% | CAKI-1 renal 91.5% | A498 renal 100% | CCRF-CEM leukemia 102% | MOLT-4 leukemia 105%

Cc1csc(-c2ccc3c(c2)COC3(CCCN(C)C)c2ccc(F)cc2)c1 (stereo not given)
active: MOLT-4 leukemia -17.4%
inactive: SK-MEL-2 melanoma 25.8% | EKVX NSCLC 72.2% | SN12C renal 62.7% | UO-31 renal 44.7% | ACHN renal 63.6% | CAKI-1 renal 27.7% | A498 renal 86.2% | CCRF-CEM leukemia 11.3%

NNC(=O)c1nc2ccccc2[nH]1
inactive: SK-MEL-2 melanoma 99.4% | EKVX NSCLC 102% | SN12C renal 102% | UO-31 renal 101% | TK-10 renal 111% | CAKI-1 renal 94.9% | A498 renal 96.2% | CCRF-CEM leukemia 109% | MOLT-4 leukemia 79.8%

C#CCn1c2c(c3ccccc31)C[C@]1(C)[C@H]3CC[C@@H]4[C@@H]5C(=CCC[C@H]5C(=C)C)CC[C@@]4(C)[C@]3(C)CC[C@H]1C2(C)C
inactive: SK-MEL-2 melanoma 104% | EKVX NSCLC 99.2% | SN12C renal 95.6% | UO-31 renal 77.1% | TK-10 renal 122% | CAKI-1 renal 80.1% | A498 renal 111% | CCRF-CEM leukemia 114% | MOLT-4 leukemia 99.9%

CC(C)(C)c1ccc(OCCCCCCCN2CCNCC2)cc1
active: MOLT-4 leukemia 0.604%
inactive: SK-MEL-2 melanoma 103% | EKVX NSCLC 70% | SN12C renal 58.8% | UO-31 renal 33.3% | ACHN renal 13.6% | CAKI-1 renal 44.8% | A498 renal 79.9% | CCRF-CEM leukemia 17.8%

CC(c1ccccc1)N1C(=O)C(C2SC(=S)N(C(C)c3ccccc3)C2=O)SC1=S (stereo not given)
inactive: SK-MEL-2 melanoma 101% | EKVX NSCLC 94.4% | SN12C renal 85.5% | UO-31 renal 66.5% | ACHN renal 74.4% | CAKI-1 renal 66.6% | A498 renal 106% | CCRF-CEM leukemia 54.1% | MOLT-4 leukemia 78.8%

Cc1cc(N(CCCNc2ccnc3cc(Cl)ccc23)Cc2ccco2)nc(Cl)n1
inactive: SK-MEL-2 melanoma 65.4% | EKVX NSCLC 43.5% | SN12C renal 58.8% | UO-31 renal 36.7% | TK-10 renal 62.6% | A498 renal 46.1% | CCRF-CEM leukemia 67.3% | MOLT-4 leukemia 43.4%

CC(C)=CCC[C@](C)(O)[C@H]1CC[C@]2(C)[C@@H]1CC[C@@H]1[C@@]3(C)C/C(=C/c4cccc([N+](=O)[O-])c4)C(=O)C(C)(C)[C@@H]3CC[C@]12C
inactive: SK-MEL-2 melanoma 115% | EKVX NSCLC 92.6% | SN12C renal 81.1% | UO-31 renal 69.3% | ACHN renal 98.9% | CAKI-1 renal 51.9% | A498 renal 92.6% | CCRF-CEM leukemia 76.3% | MOLT-4 leukemia 67.5%

From PubChem BioAssay (NCI)
